The source of these data is PubChem BioAssay (NCATS).

The structures appear in SMILES notation. Results filed as inconclusive are left out. Where a call stands in place of a potency, no number is given. Calls of active or inactive are those of the source. Calls follow the shape of the dose curve; as a rule, active = well fitted cell-killing curve with a large enough effect; inconclusive = small, poorly fitted or top-dose-only effect, or effect the other way; inactive = no such curve, though single readings can be large or run the other way.
Potency is read from the fitted curve at half-maximal effect.

The nature of the first assay: Quantitative High-Throughput drug screen in 47 multiple myeloma cell lines against the NCATS MIPE library collection: XG1_PLB cell viability assay (AID 1919866). Also: nearly all actives have a fitted effect of over 35% in size. The conditions noted are these: CellTiter-Glo ATP, 48 h; series mostly up to 45.8 µM. Summed up:
(§1)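 ATP-based CellTiter-Glo luminescence after 48 h drug exposure (37 °C, 5% CO2) of 500 myeloma cells per well. DMSO-only wells set 100% viability, media-only wells 0%; MIPE 4.0 library added by pin tool.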
For `c1cnc2cc3c(cc2n1)C1CNCC3C1`, the Potency entry is “inactive”.
On to `CC1(C)C(=O)N(CCN2CCC(C(=O)c3ccc(F)cc3)CC2)c2ccccc21`, for which the Potency was 14.8 µM (active).
Turning to `O=c1c(O)c(-c2cc(O)c(O)c(O)c2)oc2cc(O)cc(O)c12`, the Potency result is “inactive”.
Still for that read-out and setting: under `CC1(C)NC(=O)N(c2ccc([N+](=O)[O-])c(C(F)(F)F)c2)C1=O` stands “inactive”.
The same measure, in the same setting: under `O=C1NC(=O)C(c2ccccc2[N+](=O)[O-])=C1Nc1ccc(O)c(Cl)c1` stands 8.33 µM (active); under `N=C(N)c1ccc2cc(OC(=O)c3ccc(N=C(N)N)cc3)ccc2c1`, “inactive”; under `CCN(CCO)CCCC(C)Nc1ccnc2cc(Cl)ccc12` (stereo unspecified), “inactive”.
With `COc1cc(OC)c(C(=O)CCCN2CCCC2)c(OC)c1`, the Potency entry is “inactive”.
For `CN(c1nccc(=O)[nH]1)C1CCN(c2nc3ccccc3n2Cc2ccc(F)cc2)CC1`, the Potency was 18.7 µM (active).
With `Cc1nc(Nc2ncc(C(=O)Nc3c(C)cccc3Cl)s2)cc(N2CCN(CCO)CC2)n1`, the Potency is 16.6 µM (active).
In the case of `Clc1ccc(C(Cn2ccnc2)OCc2ccsc2Cl)c(Cl)c1` (stereo unspecified), the Potency is 23.5 µM (active).
On to `CCCOc1ccc2nc(NC(=O)OC)[nH]c2c1`, for which the Potency entry was “inactive”.
Take `CC1=C(C(=O)O)N2C(=O)[C@@H](NC(=O)[C@H](N)C3=CCC=CC3)[C@H]2SC1`: the Potency entry was “inactive”.
Consider `CC1(C)CCC(C)(C)c2cc(NC(=O)c3ccc(C(=O)O)cc3)ccc21`, for which the Potency was 3.72 µM (active).
Regarding `CCOC(=O)C1=C(O)C(=O)N(Cc2ccccc2)C1`, the Potency result was “inactive”.
In the case of `CCC1=C(C)CN(C(=O)NCCc2ccc(S(=O)(=O)NC(=O)NC3CCC(C)CC3)cc2)C1=O` (stereo unspecified), the Potency result is “inactive”.
On to `O=C(NOCC1CC1)c1ccc(F)c(F)c1Nc1ccc(I)cc1Cl`, for which the Potency is 11.8 µM (active).
The same measure, in the same setting: in the case of `NC(=O)Cc1cccc(C(=O)c2ccccc2)c1N` it was “inactive”; in that of `C[C@H](Cn1cnc2c(N)ncnc21)OCP(=O)(O)O`, “inactive”; in that of `Cc1cc(=O)c2c(O)c3c(O)cc(=O)c4c3c3c(cc(O)c1c23)C(C)(C)C=4O`, 1.05 µM (active).
Regarding `Oc1ccc(OCc2ccccc2)cc1`, the Potency entry is “inactive”.
For `O=C(NCCO[N+](=O)[O-])c1cccnc1`, the Potency entry is “inactive”.
As for `CC(=O)O[C@H]1C(=O)[C@@]2(C)C([C@H](OC(=O)c3ccccc3)[C@]3(O)C[C@H](OC(=O)[C@H](O)[C@@H](NC(=O)c4ccccc4)c4ccccc4)C(C)=C1C3(C)C)[C@]1(OC(C)=O)CO[C@@H]1C[C@@H]2O` (stereo partly specified), the Potency result is “inactive”.
On to `CCCCN(CCCC)CCC(O)c1cc2c(Cl)cc(Cl)cc2c2cc(C(F)(F)F)ccc12` (stereo unspecified), for which the Potency is 18.7 µM (active).
As to `CCc1nc(N)nc(N)c1-c1ccc(Cl)cc1`, the Potency is 3.72 µM (active).
Same read-out and setting: under `CCCCCCCCCCCCCCCCCCCCCCO` stands “inactive”.
As for `CN(C)[C@@H](CCOc1cccc2ccccc12)c1ccccc1`, the Potency was 16.6 µM (active).
Take `O=c1c(O)c(-c2ccc(O)cc2O)oc2cc(O)cc(O)c12`: the Potency is 0.833 µM (active).
Same read-out and setting: in the case of `CN(C)CCc1c[nH]c2ccc(Cn3cncn3)cc12` it was “inactive”; in that of `CC(=O)N1CCN(c2ccc(OC[C@H]3CO[C@](Cn4ccnc4)(c4ccc(Cl)cc4Cl)O3)cc2)CC1`, 13.2 µM (active).
For `CN1C(C(=O)Nc2ccccn2)=C(O)c2sccc2S1(=O)=O`, the Potency result is “inactive”.
On to `C=CCc1cc(OC)c(O)c(C(=O)NCCO)c1`, for which the Potency result is “inactive”.

A further assay can be described thus: Quantitative High-Throughput drug screen in 47 multiple myeloma cell lines against the NCATS MIPE library collection: VP6_DJ cell viability assay (AID 1919867). Also: nearly all actives have a fitted effect of over 40% in size. The conditions noted are these: ATP luminescence, 48 h; series mostly up to 45.8 µM. Summed up: as §1
In the case of `CC1(C)C(=O)N(CCN2CCC(C(=O)c3ccc(F)cc3)CC2)c2ccccc21`, the Potency is 4.18 µM (active).
Consider `CC1(C)NC(=O)N(c2ccc([N+](=O)[O-])c(C(F)(F)F)c2)C1=O`, for which the Potency entry is “inactive”.
`N=C(N)c1ccc2cc(OC(=O)c3ccc(N=C(N)N)cc3)ccc2c1`: the Potency was 5.26 µM (active).
Regarding `CN(C)C(=O)COC(=O)Cc1ccc(OC(=O)c2ccc(N=C(N)N)cc2)cc1`, the Potency entry is “inactive”.
On the same count and under the same terms, under `CCN(CCO)CCCC(C)Nc1ccnc2cc(Cl)ccc12` (stereo unspecified) stands “inactive”; under `CN(c1nccc(=O)[nH]1)C1CCN(c2nc3ccccc3n2Cc2ccc(F)cc2)CC1`, 23.5 µM (active).
Still for that read-out and setting: under `C[C@]12CCC(=O)C=C1CC[C@@H]1[C@H]2[C@@H](O)C[C@@]2(C)[C@H]1CC[C@]2(O)C(=O)CO` stands 14.8 µM (active); under `Cc1nc(Nc2ncc(C(=O)Nc3c(C)cccc3Cl)s2)cc(N2CCN(CCO)CC2)n1`, 0.0662 µM (active).
As to `CC1(C)CCC(C)(C)c2cc(NC(=O)c3ccc(C(=O)O)cc3)ccc21`, the Potency is 18.7 µM (active).
As for `CCC1=C(C)CN(C(=O)NCCc2ccc(S(=O)(=O)NC(=O)NC3CCC(C)CC3)cc2)C1=O` (stereo unspecified), the Potency result is “inactive”.
Turning to `COc1cc(C(C)=O)ccc1OCCCN1CCC(c2noc3cc(F)ccc23)CC1`, the Potency was 16.6 µM (active).
Take `CC(C)[N+]1(C)[C@@H]2CC[C@H]1CC(OC(=O)C(CO)c1ccccc1)C2` (stereo partly specified): the Potency is 14.8 µM (active).
As to `O=C(NOCC1CC1)c1ccc(F)c(F)c1Nc1ccc(I)cc1Cl`, the Potency was 4.69 µM (active).
`C[C@H](Cn1cnc2c(N)ncnc21)OCP(=O)(O)O`: the Potency result was “inactive”.
In the case of `Cc1cc(=O)c2c(O)c3c(O)cc(=O)c4c3c3c(cc(O)c1c23)C(C)(C)C=4O`, the Potency is 0.469 µM (active).
Regarding `Oc1ccc(OCc2ccccc2)cc1`, the Potency result was “inactive”.
Take `O=C(NCCO[N+](=O)[O-])c1cccnc1`: the Potency result is “inactive”.
As to `CC(=O)O[C@H]1C(=O)[C@@]2(C)C([C@H](OC(=O)c3ccccc3)[C@]3(O)C[C@H](OC(=O)[C@H](O)[C@@H](NC(=O)c4ccccc4)c4ccccc4)C(C)=C1C3(C)C)[C@]1(OC(C)=O)CO[C@@H]1C[C@@H]2O` (stereo partly specified), the Potency entry was “inactive”.
As for `CCCCN(CCCC)CCC(O)c1cc2c(Cl)cc(Cl)cc2c2cc(C(F)(F)F)ccc12` (stereo unspecified), the Potency was 18.7 µM (active).
As to `CCc1nc(N)nc(N)c1-c1ccc(Cl)cc1`, the Potency was 3.32 µM (active).
Regarding `CCCCCCCCCCCCCCCCCCCCCCO`, the Potency result was “inactive”.
The same measure, in the same setting: under `CN(C)[C@@H](CCOc1cccc2ccccc12)c1ccccc1` stands 26.4 µM (active); under `CN(C)CCc1c[nH]c2ccc(Cn3cncn3)cc12`, 2.09 µM (active); under `CC(=O)N1CCN(c2ccc(OC[C@H]3CO[C@](Cn4ccnc4)(c4ccc(Cl)cc4Cl)O3)cc2)CC1`, 11.8 µM (active).
